This note sets out measurements from PubChem BioAssay.

“And” between values parts separate entries of the source, which are not always exact repeats. Identical values can stand only once. Unmarked numbers belong to inactive results.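 How the source made its calls: active means compounds whose cell count with miR-34 switched on is under 0.7 times the count with it off; inactive means the rest.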

The nature of this test: sensitizers of A549 cells to miR-34 induction, primary screen, imaging, A549 dox-inducible miR-34, nuclei and caspase counts (AID 1347080). Further: test concentration not given here. To be noted: A549 miR-34 inducible, Hoechst nuclei count, 48 h; hits give low values; cell number ratio, induced over uninduced.
With `CC(=O)OCC(=O)[C@]12N=C(C)O[C@@H]1C[C@H]1[C@@H]3CCC4=CC(=O)C=C[C@]4(C)[C@@H]3C(O)C[C@@]12C` (some centres not stated), the fold change is 0.954.

Consider `O=C(C=Cc1ccc(O)c(O)c1)c1ccc(O)cc1O`, for which the fold change was 0.953.

For `CC(C)=CCC[C@](C)(OC1OC(COC2OCC(O)C(O)C2O)C(O)C(O)C1O)C1CC[C@]2(C)[C@@H]1C(O)C[C@H]1[C@@]3(C)CCC(OC4OC(CO)C(O)C(O)C4O)C(C)(C)[C@@H]3CC[C@]12C` (some centres not stated), the fold change was 0.96.

Turning to `COc1c(C)c2c(c(O)c1CC=C(C)CCC(=O)OCCN1CCOCC1)C(=O)OC2`, the fold change is 0.917.

For the molecule `CC(=Cc1ccc(C(=O)O)cc1)c1ccc2c(c1)C(C)(C)CCC2(C)C`, the fold change was 0.986.

Regarding `Cc1ccc(C2OC(CO)C(O)C(O)C2O)cc1Cc1ccc(-c2ccc(F)cc2)s1` (configuration not stated), the fold change was 0.902.

Consider `CNCc1cc(-c2ccccc2F)n(S(=O)(=O)c2cccnc2)c1`, for which the fold change is 0.924.

Regarding `OCC(CO)NC1C[C@@](O)(CO)C(O)C(O)C1O` (some centres not stated), the fold change was 0.838.

For `COc1cc(C=CC(=O)N2CCN(CC(=O)N3CCCC3)CC2)cc(OC)c1OC`, the fold change is 0.989.

With `O=C(O)C1=CC(O)C(O)C(O)C1` (configuration not stated), the fold change is 0.975.

In the case of `Cc1ccc(C(=O)NCCCCCC(=O)Nc2ccccc2N)cc1`, the fold change is 0.986.

As for `O=C(Nc1cccc(Cl)c1)c1ccccn1`, the fold change is 0.981.

With `Cc1ccc(C(=O)N(CCCN)C(c2oc3cc(Cl)ccc3c(=O)c2Cc2ccccc2)C(C)C)cc1` (configuration not stated), the fold change was 0.942.

In the case of `O=c1ncccn1C1OC(CO)C(O)C1O` (configuration not stated), the fold change is 0.912.

As to `C=CC(C)(O)CCC1[C@@]2(C)CCCC(C)(C)C2CC[C@@]1(C)O` (some centres not stated), the fold change was 0.916.

Consider `N#CCC(C1CCCC1)n1cc(-c2ncnc3[nH]ccc23)cn1` (configuration not stated), for which the fold change is 1.03 and 0.94.

With `COc1cc(C(C)=O)ccc1O`, the fold change was 0.901.

Consider `Cc1[nH]c2ccccc2c1C1=C(NCCc2ccc(F)cc2)C(=O)N(C)C1=O`, for which the fold change is 0.916.

As for `CCN(CC)C(=O)C(C#N)=Cc1cc(O)c(O)c([N+](=O)[O-])c1`, the fold change is 1.2.

Consider `Cc1cccc(C)c1OCC(=O)NC(Cc1ccccc1)C(O)CC(Cc1ccccc1)NC(=O)C(C(C)C)N1CCCNC1=O` (configuration not stated), for which the fold change was 1.

For the molecule `N#CC1C[C@@H]2C[C@H]2N1C(=O)C(N)C12CC3CC(CC(O)(C3)C1)C2` (some centres not stated), the fold change was 0.986.

Take `Cc1cc(C)nc(NS(=O)(=O)c2ccc(NC(=S)NC(=O)COc3ccc(Br)cc3Cl)cc2)n1`: the fold change was 0.955.

`O=C(c1ccc(C=Cc2n[nH]c3ccccc23)cc1)N1CCNCC1`: the fold change was 0.879.

As to `Nc1nc(CC(=O)Nc2ccc(CCNCC(O)c3ccccc3)cc2)cs1` (configuration not stated), the fold change was 0.898.

Turning to `NC(=O)C(CCC(F)(F)F)N(Cc1ccc(-c2ncon2)cc1F)S(=O)(=O)c1ccc(Cl)cc1` (configuration not stated), the fold change was 0.918.

On to `CC1(C)OC2C[C@H]3[C@@H]4CCC5=CC(=O)CC[C@]5(C)[C@]4(F)C(O)C[C@]3(C)[C@@]2(C(=O)CCl)O1` (some centres not stated), for which the fold change is 0.851.

In the case of `CC1(C)S[C@@H]2C(NC(=O)C(C(=O)O)c3ccccc3)C(=O)N2C1C(=O)O` (some centres not stated), the fold change is 0.89.

In the case of `O=C(O)C1=COC(OC2OC(CO)C(O)C(O)C2O)[C@@H]2C(CO)=CC[C@H]12` (some centres not stated), the fold change was 0.954.

As for `CC1=C(CC(=O)O)c2cc(F)ccc2C1=Cc1ccc(S(C)=O)cc1` (configuration not stated), the fold change is 0.878.

Consider `NC1=N[C@@]2(c3cc(NC(=O)c4ccc(F)cn4)ccc3F)COC[C@@H]2CS1`, for which the fold change was 0.902.

For the molecule `OCC1OC(Oc2ccc(O)cc2)C(O)C(O)C1O` (configuration not stated), the fold change was 0.859.

On to `CCC1OC(=O)CC(O)C(C)C(O[C@H]2OC(C)C(O[C@H]3C[C@@](C)(O)C(O)C(C)O3)C(N(C)C)C2O)C(CC=O)CC(C)C(=O)C=CC(C)=CC1COC1OC(C)C(O)C(OC)C1OC` (some centres not stated), for which the fold change is 0.9.

Turning to `C[C@]12CC[C@H]3c4ccc(O)cc4CC[C@H]3[C@@H]1CCC2OC(=O)CCC1CCCC1` (some centres not stated), the fold change was 0.984.

In the case of `CNC1CN(c2ccc3c(=O)c(C(=O)O)cn(-c4nccs4)c3n2)CC1OC` (configuration not stated), the fold change was 1.31.

For `COc1cc(CCC(C)=O)ccc1O`, the fold change was 0.964.

Turning to `N#CC(=Cc1ccc(O)c(O)c1)C(=O)NCc1ccccc1`, the fold change was 0.901.

With `C#C[C@@]1(O)CC[C@H]2[C@@H]3CCc4cc(OC)ccc4[C@@H]3CC[C@@]21C`, the fold change was 0.921.
